# Measured values taken from PubChem BioAssay (Tox21).
# Results filed as inconclusive are left out. A number with no mark means an inactive call. Calls come from the whole dose curve; as a rule, active = well fitted cell-killing curve with a large enough effect in the repeat runs; inconclusive = weak or mixed curves, or effect the other way; inactive = no such curve, though single readings can be large or run the other way.
# Assay: qHTS assay to identify small molecule agonists of the estrogen receptor alpha (ER-alpha) signaling pathway in the presence of an antagonist - cell viability counter screen (AID 1259386);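 note: cells exposed to compounds for 22 h at 37 °C before the viability read; nearly all actives have a fitted effect of over 30% in size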
# Conditions: VM7Luc4E2 viability, CellTiter-Fluor fluorescence, 22 h; series mostly up to 92.4 µM; activity change, negative = cytotoxicity: at the top concentration
# Procedure, shortened: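 Cell viability in VM7Luc4E2 cells (endogenous full-length ER-alpha) measured by CellTiter-Fluor fluorescence in the same wells as the luciferase screen. Cells pre-cultured 5 days in charcoal-stripped serum, then treated 22 h with compounds at 15 concentrations plus 10.0nM ICI-182,780.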
# % is set by controls: 0 for no effect and ±100 for the full control effect.
row,SMILES,"activity change, negative = cytotoxicity"
1,NC(=O)CCCCC(N)=O,-0.141%
2,C[C@H](CS)C(=O)N1CCC[C@H]1C(=O)O,-1.47% [at 42.5 µM]
3,Cc1ccccc1S(N)(=O)=O,1.64%
4,Cc1ccc2c(c1)CCCN2,-6.08%
5,CCCCC(CC)COS(=O)(=O)O (stereo not drawn),2.03%
6,CC1=CC[C@@]23C[C@@H]1C(C)(C)[C@@H]2CC[C@H]3C,0.335%
7,O=S(=O)(Cl)c1c(Cl)cccc1Cl,-3.98%
8,CCCCCCCCCCCCCCN(C)C,-8.37% [at 19 µM]
9,CCCCCCCCCCCCCOS(=O)(=O)O,0.835%
10,CC(=O)NNC(C)=O,1.14%
11,CNCc1ccc(NC(=O)c2c[nH]c3c2C(=O)CCC3)cc1,-10.6%
12,CCCCCCC(O)CCCCCCCCCCC(=O)OC (stereo not drawn),2.09%
13,CCOc1ncc(F)c(=O)[nH]1,4.81% [at 42.5 µM]
14,CN1C(CSCC(F)(F)F)Nc2cc(Cl)c(S(N)(=O)=O)cc2S1(=O)=O (stereo not drawn),-0.421% [at 42.5 µM]
15,C[C@@H]1C[C@H]2[C@@H]3CCC4=CC(=O)C=C[C@]4(C)[C@@]3(F)[C@@H](O)C[C@]2(C)[C@@]1(O)C(=O)COP(=O)(O)O,2.07%
16,CCCCC[C@H](O)/C=C/[C@H]1[C@H](O)CC(=O)[C@@H]1C/C=C\CCCC(=O)O,0.779% [at 42.5 µM]
17,CC1C(C)(C)C2=C(C(=O)CCC2)C1(C)C (stereo not drawn),-1.73%
18,CCCc1nc2c(C)cc(-c3nc4ccccc4n3C)cc2n1Cc1ccc(-c2ccccc2C(=O)O)cc1,0.677% [at 42.5 µM]
19,O=C1OC[C@H](Cc2cccc(O)c2)[C@H]1Cc1cccc(O)c1,0.197% [at 42.5 µM]

row,SMILES,"activity change, negative = cytotoxicity"
1,CNS(=O)(=O)c1cc(C(=O)N2CCC(CCN3C4CCC3CC(n3c(C)nc5ccccc53)C4)(c3cccc(F)c3)CC2)c(Cl)cc1F (stereo not drawn),-10.1%
2,CC1CCC(C(C)CS)CC1S (stereo not drawn),-0.825%
3,C1=CCC2CC=CC2C1 (stereo not drawn),0.177%
4,CCC(=O)OCc1ccc(OC)cc1,0.723%
5,C=CCOC(=O)COCCC(C)C,-2.7%
6,O=C(/C=C/c1ccc([N+](=O)[O-])cc1)c1ccccc1,-0.0533%
7,Cc1ccc(S(=O)(=O)NC(=O)NC2CCCCC2)cc1,1.35% [at 42.5 µM]
8,O=C(c1ccccc1)c1ccc(O)cc1,1.08%
9,CC(C)CC(O)CC(C)C,3.81%
10,CNc1c2c(nn1C)CCCC2,2.04% [at 42.5 µM]
11,Nc1ccc(S(=O)(=O)NCc2ccccc2)cc1,-3.78% [at 42.5 µM]
12,CC[C@@H](CO)NCCN[C@@H](CC)CO,1.64% [at 42.5 µM]
13,Nc1ccn([C@H]2CS[C@@H](CO)O2)c(=O)n1,3.1%
14,Cc1ccc(Cl)cc1N,0.906%
15,CC(C)(C)CCCCCCOC(=O)c1ccccc1C(=O)OCCCCCCC(C)(C)C,0.735%
16,Cc1oc(=O)oc1COC(=O)[C@@H]1N2C(=O)[C@@H](NC(=O)[C@H](N)c3ccccc3)[C@H]2SC1(C)C,1.58% [at 42.5 µM]
17,SCCc1cnccn1,-8.66%
18,ClC1=C(Cl)C1(Cl)Cl,0.338%
19,C=CC(=O)O,3.8% [at 42.5 µM]
